# Source: PubChem
# Only some compounds are listed: those with a hit (about 3.4% of all), similar ones and a draw of the others.
# GPR151 ag: activates the human receptor GPR151; Q8TDV0; PathHunter beta-arrestin GPR151 cells, luminescence; AID 1508602; activation, % at 11.2 µM; actives 1% (n = 650,000); in the data active = activation above about 4.9%;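 also: 0% = median of compound wells and 100% = cells with positive control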
# TEAD-YAP block: TEAD-YAP interaction inhibition | actives 1.4% (n = 640,000) | HEK-TIYL cells, TEAD-Gal4/YAP UAS-luciferase luminescence | inhibition, % at 9.12 µM; in the data active = inhibition above about 32%;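 also: 0% = median of test compound wells and 100% = reference inhibitor wells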
# FBW7 activator: human FBW7 E3 ligase activation, primary screen | Q969H0 | AlphaScreen FBW7–phospho-cyclin E peptide binding, activator screen | normalized activity (activation), % at 26.1 µM | actives 0.13% (n = 650,000); in the data active = normalized activity above about 1.9%;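 also: purified mutant Fbw7 with reduced substrate affinity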
# MITF primary: inhibitors of human MITF | O75030 | AlphaScreen MITF homodimerization, bead proximity signal | inhibition, % at 2.6 µM | actives 0.91% (n = 650,000); in the data active = inhibition above about 50%;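 also: 0% = vehicle wells with protein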
# GPR151 confirm: confirmation of human GPR151 activators | shares compounds with GPR151 ag | GPR151 PathHunter beta-arrestin cells, luminescence, 90 min; % of EA-reagent control over plate median | activation, % at 11.2 µM | 6,700 tested, under 10 active | AID 1508609;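 active = mean percent activation across replicates above the confirmation screen cutoff of 4.91%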
# GPR119 ag: GPR119 activation, counter-screen for GPR151 activators; activation, % at 11.2 µM; GPR119 PathHunter beta-arrestin cells, luminescence, 90 min; 0 = compound-well median, 100 = enzyme-acceptor control; shares compounds with GPR151 ag; AID 1508611; actives 0.3% (n = 6,700);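 active = mean percent activation in the counterscreen above 29.09%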;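 also: counterscreen on off-target GPR119 to flag nonselective hits from the GPR151 activator screen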
# Target sequence (Q8TDV5 whole entry, looked up): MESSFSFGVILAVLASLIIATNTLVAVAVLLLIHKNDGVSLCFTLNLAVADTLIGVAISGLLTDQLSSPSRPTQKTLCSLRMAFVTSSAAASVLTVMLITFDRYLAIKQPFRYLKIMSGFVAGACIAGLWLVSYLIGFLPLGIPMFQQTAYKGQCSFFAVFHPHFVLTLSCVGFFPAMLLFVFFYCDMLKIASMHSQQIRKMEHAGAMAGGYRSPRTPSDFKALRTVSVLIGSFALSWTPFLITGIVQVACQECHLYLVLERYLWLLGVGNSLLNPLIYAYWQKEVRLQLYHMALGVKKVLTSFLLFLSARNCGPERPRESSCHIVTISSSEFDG
# * marks the source's active call; other numbers are inactive results; · = no result given.
SMILES,GPR151 ag,TEAD-YAP block,FBW7 activator,MITF primary,GPR151 confirm,GPR119 ag
CCCS(=O)(=O)N1CC(=O)N(c2ccccc2OC)C(C)(C(=O)NC2CCCC2)C1 (stereo unspecified),6.0*,-2,0,4,0,-11
O/N=C1\CCCC\C1=C\c1ccco1,2,-13,0,4,·,·
Cc1ccc(S(=O)(=O)N2CCN(CC3CC=CCC3)CC2)cc1 (stereo unspecified),0,1,0,34,·,·
CCOC(=O)c1ccccc1NC(=O)CC(C)CC(=O)O (stereo unspecified),5.9*,-6,0,5,1,5
COc1ccccc1N1CCN(C(c2ccc(N(C)C)cc2)c2nnnn2C(C)C)CC1 (stereo unspecified),5.3*,0,0,8,1,5
Clc1nc(NCc2ccccc2)c2ncn(-c3ccccc3)c2n1,5.0*,-19,0,5,2,-4
Cc1ccc(N(CC(=O)NC(C)C)S(=O)(=O)c2ccccc2)cc1,1,5,0,-3,·,·
C=CCn1c(C)cc(C(=O)COC(=O)CNC(=O)c2ccc(OCC)c(OCC)c2)c1C,9.6*,-1,0,5,0,2
O=C(O)CN1C(=O)/C(=C/c2ccc(I)o2)SC1=S,6.7*,-2,0,55*,0,0
Cc1oc(C)c(S(=O)(=O)NC(C)C)c1C(=O)NCc1ccco1,7.1*,2,0,-2,2,1
C=C(C)CN1CCN(c2c(Cl)cccc2NC(=O)c2ccc(Br)o2)CC1,1,-5,0,6,·,·
Cc1nc(N2CCCCC2C)c2c(C)c(C(=O)Nc3ccc(Oc4ccccc4)cc3)sc2n1 (stereo unspecified),0,-3,0,-9,·,·
CC(C)CNC(=O)Cn1nnc2ccccc2c1=O,7.7*,-9,0,-2,0,2
CC(C)N(CCNC(=O)c1cccc(-c2ccc3[nH]ccc3c2)n1)C(C)C,-2,-5,0,4,·,·
O=C(Cc1ccccc1)Nc1cnn(-c2cccc(C(=O)Nc3cccc(CN4CCOCC4)c3)c2)c1,5.2*,4,0,-7,0,-2
Cc1ccc(Nc2c(-c3ccc(N4CCOCC4)cc3)nc3c[n+](CC(N)=O)ccn23)cc1,5.1*,-11,0,15,0,1
COC(=O)c1cccc(NC(=O)CN2C(=O)c3ccc([N+](=O)[O-])cc3C2=O)c1C,5.1*,-3,1,-10,1,10
CN(CC(=O)Nc1ccc(F)cc1)S(=O)(=O)c1cccc2cnccc12,-2,21,0,-2,·,·
CCn1c(SCc2cccc(Br)c2)nnc1-c1cnccn1,7.4*,-5,0,4,0,-1
Clc1ccc(-c2cn3nc4c(nc3n2)CCCC4)cc1,-2,-20,0,-2,·,·
Cn1c(=O)[nH]c(=O)c2c1nc(SCC(=O)OCc1ccccc1)n2Cc1ccccc1,-1,3,1,1,·,·
CCOc1ccccc1NC(=O)c1ccc(F)c(S(=O)(=O)N2CCN(c3ccccn3)CC2)c1,6.0*,10,0,4,-1,-2
Cc1cc(C)c(C(=O)Nc2ccc3c(c2)OCCO3)c(C)c1,0,-8,0,-3,·,·
COC(=O)CN(c1ccc2c(c1)OCO2)S(=O)(=O)c1c(C)[nH]c(=O)[nH]c1=O,5.3*,9,0,-6,1,2
O=C(CSCc1ccccc1)NCc1ccc2c(c1)OCO2,1,10,0,13,·,·
SMILES,GPR151 ag,TEAD-YAP block,FBW7 activator,MITF primary,GPR151 confirm,GPR119 ag
COc1ccc(NC(=O)c2cc(C)nc3ccccc23)cc1S(=O)(=O)N1CCCCC1,8.4*,-3,0,-2,0,9
O=C(NCc1ccc(F)cc1)C(=O)Nc1cccc(Cl)c1,5.1*,-6,0,-3,3,0
COc1ccc(C2CC(=O)C3=C(C2)Nc2ccccc2N(C(=O)C(F)(F)F)C3c2ccccc2)cc1 (stereo unspecified),5.1*,5,0,-11,1,3
COc1ccccc1N1CCN(Cc2cc3c(cc2[N+](=O)[O-])OCO3)CC1,2,-3,0,-9,·,·
CCCCCCOC(=O)Nc1nnc(CCC)s1,12*,0,0,18,0,-5
O=C(NCc1ccccc1)C1CCN(c2ccc(Nc3ccc(-n4ccnc4)cc3)nn2)CC1,-2,2,0,11,·,·
Cc1ccccc1NC(=S)N(Cc1cccc(Br)c1)CC1CCC(C(=O)O)CC1 (stereo unspecified),7.6*,0,0,-1,-1,-2
O=C1/C(=C\c2ccccc2Cl)SC(=S)N1CN1CCOCC1,1,-18,0,6,·,·
CC(=O)N1CCOc2cc(S(=O)(=O)N3CCC(C(N)=O)CC3)c(Cl)cc21,1,0,0,4,·,·
Cc1cccc(OCC(O)CN2CCCCCC2)c1C (stereo unspecified),9.8*,4,0,1,0,-2
CC(=O)N1CCOc2cc(S(=O)(=O)N3CCN(C)CC3)c(Cl)cc21,5.1*,-3,0,9,1,6
c1ccc(-c2cnc3c(Nc4ccc5[nH]ccc5c4)nccn23)cc1,-2,0,0,-5,·,·
Cc1c(C(=O)c2ccc(Br)cc2)c(=O)n(C)c(=O)n1C,5.8*,-2,0,22,0,-2
c1ccc2c(c1)CCN(CCCNc1nc3ccccc3n3nnnc13)C2,6.7*,-9,0,1,0,-7
O=C1NC(=S)/C(=C\c2ccccc2F)S1,7.2*,-1,0,9,0,23
OCC1CCN(C2CCCN(C3CCN(c4cccc(Cl)c4)CC3)C2)CC1 (stereo unspecified),5.1*,-2,0,6,0,-4
Cc1ccc(-c2nc3scc(CCNC(=O)COc4ccccc4)n3n2)cc1,-2,1,0,2,·,·
COC(=O)c1ccc(/C=N\NC(=O)c2c(C)nc3sccn23)cc1,1,8,0,14,·,·
Cc1sc(N=C(N)N)nc1-c1ccc2c(c1)CCN2C(=O)C1CCCCC1,5.1*,5,0,6,0,-1
COc1ccc(C(=O)/C=C/Nc2ccc(F)cc2F)cc1,-1,-33,1,17,·,·
CCN(CC)CCN1C(=O)c2ccccc2NC1c1ccc(Cl)cc1 (stereo unspecified),7.6*,-1,0,1,1,18
COc1ccccc1CNC(=O)c1ccc(CNc2c(N3CCCC3)c(=O)c2=O)cc1,4.9*,5,0,10,-1,-13
O=C(Nc1nnc(CCS(=O)(=O)c2ccc(Br)cc2)s1)C1CCCCC1,1,2,0,13,·,·
Cc1ccc(C(C)C)c(OCC(N)=O)c1,-1,3,0,11,·,·
